Results published in ChEMBL document CHEMBL1157539, “Thousands of chemical starting points for antimalarial lead identification” (Nature, 2010).

system: Plasmodium falciparum; assay: GSK_TCMDC: Inhibition of Plasmodium falciparum 3D7 in whole red blood cells, using parasite LDH activity as an index of growth. Test compounds present at 2uM; assay type: functional

| SMILES | Inhibition [%] |
| --- | --- |
| CC1CCCCC1N(C)C1CCN(CCCNC(=O)C=Cc2ccc(Cl)cc2Cl)CC1 (centres undefined) | 100 |
| O=C(Nc1cccc(-c2nn3ccccc3c2-c2ccnc(Nc3cccc(F)c3)n2)c1)c1c(F)ccc(F)c1Cl | 93 |
| O=C(NC1CCN(Cc2ccccc2)CC1)c1ccc(CNC2CCN(Cc3ccccc3)CC2)cc1.O=C(O)C(F)(F)F | 99 |
| CC1CN(c2cnn(Cc3ccc(NC(=O)Nc4ccc(F)cc4[N+](=O)[O-])cc3)c(=O)c2Cl)CC(C)N1.O=C(O)C(F)(F)F (centres undefined) | 89 |

system: Plasmodium falciparum; assay: GSK_TCMDC: Inhibition of Plasmodium falciparum Dd2 in whole red blood cells, using parasite LDH activity as an index of growth. Test compounds present at 2uM; assay type: functional

| SMILES | Inhibition [%] |
| --- | --- |
| Cc1cc(=NN=Cc2ccccc2F)c2cc(C(F)(F)F)ccc2[nH]1 | 67 |
| C[C@H](NC(=O)c1c(CN2CCC(N3CCCCC3=O)CC2)c(-c2cccs2)nc2ccccc12)C1CCCCC1 | 73 |
| O=C(NC1CC1)c1ccc(N2CCC(Cc3ccccc3)CC2)nc1.O=C(O)C(F)(F)F | 92 |
| CCC(C)(C)NC(=O)C(c1cccc(OC)c1)N(C(=O)CNC(=O)c1cccs1)c1ccc2c(c1)OCCO2 (centres undefined) | 76 |
| C=C(C)CSc1nc2c(c(=O)n1CCc1ccccc1)C1(CCCC1)Cc1ccccc1-2 | 80 |
| CCN1CCCC1CNC(=O)c1cc2c(-c3ccc(Cl)cc3)nn(C)c2s1 (centres undefined) | 20 |
| Cl.O=C(/C=C/c1ccccc1F)NC1CCC(CCN2CCc3ccc(-c4cccnc4)cc3CC2)CC1 (centres undefined) | 5 |
| O=C(CSc1nccn1Cc1ccco1)Nc1cc(C(F)(F)F)ccc1Cl | 66 |
| CCc1cc2c(N)nc(N)nc2nc1-c1ccccc1 | 0 |
| CC(=O)Nc1sc(C)c(C)c1CN1CCc2ccccc2C1 | 94 |
| Oc1ccccc1-c1nc2cccnc2n1CCc1cccc(C(F)(F)F)c1 | 36 |
| COc1ccc(S(=O)(=O)Nc2ccc(C(=O)NCc3ccccc3C(F)(F)F)cc2)cc1N1CCN(CC2CC2)CC1.O=C(O)C(F)(F)F | 5 |
| O=C(Nc1cccc(CN2CCCN(Cc3cccc(Cl)c3)CC2)c1)c1ccc(Cl)c(Cl)c1.O=C(O)C(F)(F)F | 17 |
| O=C(Nc1ccnc(N2CC3CC2CN3Cc2cccc(O)c2)c1)c1ccc(F)cc1.O=C(O)C(F)(F)F (centres undefined) | 0 |
| O=C(Nc1ccc(Cl)cc1C(=O)Nc1ccncc1)c1ccc(Cl)cc1Cl | 75 |
| CCCOc1cccc(C(=O)N[C@@H](Cc2ccccc2)[C@H](O)CNCc2cccc(OC)c2)c1 | 18 |
| N#Cc1ccc(N/C(=N\c2cccc(Cl)c2Cl)NCc2ccc(Cl)cc2Cl)c(O)c1 | 75 |
| O=C(Nc1cccc(CN2CCCN(Cc3cccc(F)c3)CC2)c1)c1ccc(Cl)c(Cl)c1.O=C(O)C(F)(F)F | 6 |
| COc1ccc(OC)c(-c2ccc(O)c(CNCC(C)c3ccccc3)c2)c1 (centres undefined) | 96 |
| Cl.N#Cc1ccc2c(c1)CN(CCCCNC(=O)c1ccc(-c3ccccc3)cc1)CC2 | 10 |

| SMILES | Inhibition [%] |
| --- | --- |
| CC(=O)Nc1ccc(C2NC(=O)NC(c3ccccc3)=C2c2nc3ccccc3s2)cc1 (centres undefined) | 96 |
| CN1CCC(N2CCN(Cc3ccc(-c4ccc(-c5nc6cc(F)ccc6[nH]5)s4)cc3)CC2)CC1.O=C(O)C(F)(F)F | 100 |
| O=C(Nc1cccc(-c2cccc(-c3nc4cc(C(F)(F)F)ccc4[nH]3)c2)c1)c1cccnc1 | 70 |
| CN(C(=O)/C=C/c1cc(C(F)(F)F)ccc1F)C1CCN(CCCCCNC(=O)/C=C/c2ccc(Cl)c(Cl)c2)C1 (centres undefined) | 1 |
| COc1ccc2nccc([C@@H](O)CN3CCC(NCc4ccc5cccc(O)c5n4)CC3)c2n1.CS(=O)(=O)O | 13 |
| CCOc1cc(C)ccc1C1CCN(CCCCNC(=O)c2coc(-c3ccc(Cl)cc3)c2)CC1.Cl | 30 |
| O=C(NC1CCN(CC2(c3ccccc3F)CCCC2)CC1)c1cc[nH]n1 | 91 |
| O=C(Nc1cccc(-c2ccc(-c3nc4cc(F)ccc4[nH]3)s2)c1)c1cccnc1 | 72 |
| N#Cc1ccc(CN2CCCN(Cc3cccc(NC(=O)c4cc5ccccc5s4)c3)CC2)cc1.O=C(O)C(F)(F)F | 36 |
| O=C(O)C(F)(F)F.O=S(=O)(NCCN1CCCC1)c1ccc(-c2ccc(CNCc3ccccc3)cc2)s1 | 17 |
| Oc1cccc(-c2nc(-c3ccccc3)c(-c3ccc(Oc4ccc(-c5[nH]c(-c6cccc(O)c6)nc5-c5ccccc5)cc4)cc3)[nH]2)c1 | 96 |
| CCCCCC(C)C(C)c1cc(O)c2c(c1)OC(C)(C)CC2(O)c1ccnn1C (centres undefined) | 95 |
| COc1ccc(N2CCN(CCCCNC(=O)c3ccc(NC(=O)c4ccc(Cl)cc4)cc3)CC2)c(OC)c1.Cl | 22 |
| CN(C)CCCOc1ccc(CN2CC[C@H](NC(=O)c3ccc(Cl)c(Cl)c3)C2)cc1Cl.O=C(O)C(F)(F)F | 35 |
| Cc1cc([N+](=O)[O-])ccc1NC(=O)Nc1cccc(C(F)(F)F)c1 | 100 |
| CN(C)C(CNC(=O)c1cc(-c2ccncc2)c(-c2ccc(Cl)c(O)c2)o1)c1ccccc1.O=C(O)C(F)(F)F (centres undefined) | 28 |
| CC1CCCCC1N(C)C1CCN(CCCNC(=O)C=Cc2ccc(Cl)cc2Cl)CC1 (centres undefined) | 59 |
| O=C(Nc1cccc(-c2nn3ccccc3c2-c2ccnc(Nc3cccc(F)c3)n2)c1)c1c(F)ccc(F)c1Cl | 38 |
| O=C(NC1CCN(Cc2ccccc2)CC1)c1ccc(CNC2CCN(Cc3ccccc3)CC2)cc1.O=C(O)C(F)(F)F | 58 |
| CC1CN(c2cnn(Cc3ccc(NC(=O)Nc4ccc(F)cc4[N+](=O)[O-])cc3)c(=O)c2Cl)CC(C)N1.O=C(O)C(F)(F)F (centres undefined) | 10 |
